Our source for the survival values is PubChem BioAssay AID463173 (ICCB-Longwood Screening Facility, Harvard Medical School, 2010).

The campaign covered roughly 52,000 compounds. About 4,300 (8.3%) were called active. For the sample, actives were picked, then their nearest neighbours and some compounds at random. A number with no mark means an inactive call. No stated cut-off is given here; in the data, active means survival mostly below about 52% (no sharp cut-off); inactive means mostly above about 56%.

This assay deals with DeltatarO mutant. Description: S. aureus survival, RN4220 and DeltatarO strains – OD600, teichoic acid synthesis inhibitors, primary screen (AID 463173). The following applies: S. aureus RN4220 wild type/DeltatarO growth, OD600, 18 h, stronger effect = lower value, screened at 18.75 µg/mL (by protocol).
On to `N#CC(C#N)=CC1=C(N2CCCC2)CCCC1`, for which the survival is 89%.
As to `CC1CCCCC1NC(=O)CSc1nncn1N` (stereo not given), the survival was 84%.
Then `CC(=O)c1cccc(NC(=O)c2oc3c(c2C)-c2nn(Cc4ccc(Cl)cc4)cc2CC3)c1`, with 64%; and `CCOc1ccccc1Nc1sc(C(=O)c2ccccc2)c(N)c1S(=O)(=O)c1ccc(C)cc1`, with 92%; and `Cc1ccc(-c2nc(C)c(CCNS(=O)(=O)c3ccccc3F)s2)cc1`, with 76%.
Then `Cc1ccc(CCNC(=O)CCc2cn(Cc3ccccc3C)c3ccccc23)cc1`, with 68%.
Then `O=C(Nc1ccc(N2CCC(N3CCCCC3)CC2)c(C(=O)O)c1)c1ccccc1`, with 96%; and `COc1ccc(-n2c(=O)c3c4c(sc3n(CC(=O)N3CCCCC3C)c2=O)CCC4)c(OC)c1` (stereo not given), with 87%.
As to `CCCc1ccc(C2Sc3ccccc3NC3=C2C(=O)c2ccccc23)cc1` (stereo not given), the survival was 94%.
Consider `O=S(=O)(c1ccc2nc(Nc3ccc(Br)cc3F)ccc2c1)N1CCCCC1`, for which the survival is 70%.
Then `COc1ccc(S(=O)(=O)N2CCC(c3nc4ccccc4s3)CC2)cc1OC`, with 86%; and `COc1ccc(-c2ccc(NS(=O)(=O)c3ccc(F)c(C(F)(F)F)c3)cc2)nn1`, with 117%; and `COc1ccc(CNC(=O)c2ccc3c(c2)N(C)C(=O)C2CCCCN32)cc1OC` (stereo not given), with 75%.
Then `CCc1cccc(OCC(=O)Nc2ccc(S(=O)(=O)Nc3ncccn3)cc2)c1`, with 43% (active).
Then `Cc1ccc2nc(N3CCN(c4ccc(F)cc4)CC3)c3nnnn3c2c1`, with 55%.
For `COc1cc(NC(=O)CCc2nc3cccnc3n2Cc2cccs2)cc(OC)c1OC`, the survival is 78%.
Then `Cc1nc2sccn2c(=O)c1S(=O)(=O)Nc1cc(Cl)ccc1O`, with 51%.
Then `Cc1cc(C)c2c(=O)cc(C(=O)Nc3sc4c(c3C#N)CCCC4)oc2c1`, with 12% (active); and `CCN(CC)C(=O)Cn1cc(SCC(=O)Nc2cccc(C)c2)c2ccccc21`, with 69%.
Then `N#Cc1ccccc1Cn1c(=O)n(Cc2ccc(C(=O)NC3CCN(Cc4ccccc4)CC3)cc2)c(=O)c2ccccc21`, with 90%; and `Cc1ccc(C)c(NC(=O)c2cc(S(=O)(=O)NCCC3=CCCCC3)ccc2F)c1`, with 52% (active); and `COc1cccc(Cn2nnc3c(=O)[nH]c(C4CCCN(C(=O)c5ccccc5Cl)C4)nc32)c1` (stereo not given), with 80%.
Turning to `O=C(NCc1ccc(Cl)cc1)NCc1noc2ccccc12`, the survival was 41%.
Then `O=C(Cn1c(=O)nc(-c2ccccc2)c2cc(Cl)ccc21)Nc1ccc(F)c(Cl)c1`, with 75%; and `Cc1cccc2cc(CN(Cc3ccco3)C(=O)N3CCOCC3)c(Cl)nc12`, with 85%; and `CC(=O)c1cccc(NC(=O)c2sc(-n3nc(C)c(CCC(C)C)c3C)nc2C)c1`, with 53%.
Then `COC(=O)CNC(=O)N1CCN(S(=O)(=O)c2ccc3c(ccn3C)c2)CC1`, with 87%; and `OC1(C#CCN2CCCCCC2)CCCCC1`, with 93%.
Then `O=C(Nc1ccc(N2CCN(CCOc3ccc(Cl)cc3)CC2)c(C(=O)O)c1)c1ccc(F)cc1`, with 20% (active); and `O=C(Nc1nc2c(s1)CCCCCC2)Nc1ccc(F)cc1F`, with 0% (active); and `O=S1(=O)C=C(Sc2nc3ccccc3s2)c2ccccc21`, with 4% (active).
Turning to `Cc1ccc(CN2CCSc3ccc(C(=O)N4CCN(c5ccccc5)CC4)cc32)cc1`, the survival is 63%.
`Cn1c(SCC#N)nc2c(c1=O)C1(CCCCC1)Cc1ccccc1-2`: the survival is 103%.
As to `CC(C)Oc1ccc(CNC(=O)CCCn2c(=O)c3cccn3c3cccnc32)cc1`, the survival is 111%.
Then `CCOc1cc2[nH]c(=O)n(CCCC(=O)N3CCN(c4cccc(Cl)c4)CC3)c(=O)c2cc1OCC`, with 81%; and `CCOc1ccccc1NC(=O)Cn1cc(C(=O)c2ccc(Cl)cc2)c(=O)c2ccc(C)nc21`, with 87%; and `N#Cc1ccccc1NC(=O)CSC1=NCCS1`, with 99%.
As for `COc1ccc(N(C(=O)Cn2nnc3ccccc32)C(C(=O)NCc2ccccc2)c2ccc(F)cc2)cc1` (stereo not given), the survival was 42% (active).
On to `COc1ccc(OC)c(C2c3c(oc4ccc(C)cc4c3=O)C(=O)N2CCCN(C)C)c1` (stereo not given), for which the survival was 73%.
`Fc1cccc(CSc2nc(NCCc3ccccc3)c3ccccc3n2)c1`: the survival was 20% (active).
Then `Cc1cc(-c2ccc(C)c(S(=O)(=O)Nc3cccc(C)n3)c2)on1`, with 75%; and `O=C(Nc1ccccc1Cl)c1sc2cccc(Cl)c2c1Cl`, with 63%.
Then `CCCn1c(COc2cccc(C)c2)nc2ccccc21`, with 12% (active); and `COc1ccc(CCNC(=O)c2ccc(Cn3c(=O)c4ccccc4n(CC(=O)C(C)(C)C)c3=O)cc2)cc1OC`, with 86%; and `COc1ccc(-n2c(CCC(=O)O)ccc2-c2ccccc2)c(OC)c1`, with 47% (active).
Then `O=C1c2oc3ccccc3c(=O)c2C(c2cccc(O)c2)N1Cc1ccc(F)cc1` (stereo not given), with 77%; and `COc1cccc(N2CC(NC(=O)c3ccco3)CC2=O)c1` (stereo not given), with 37% (active); and `Cc1ccc(Cc2nc3ccccc3nc2SCC(=O)Nc2cccc(C(F)(F)F)c2)cc1`, with 67%.
As for `COc1ccc(OCCCCn2c(-c3ccc(Cl)cc3)nc3ccccc3c2=O)cc1`, the survival was 34% (active).
On to `Cc1nc(-c2ccccc2)sc1-c1ccc(SCC(=O)NCc2ccc(F)cc2)nn1`, for which the survival was 53%.
Then `Cc1cccc(NC(=O)c2c(NC(=O)c3ccco3)sc3c2CCC(C)C3)c1` (stereo not given), with 53%.
Then `Cc1ccc(CSc2nc3cc(C(=O)NC4CCCC4)ccc3c(=O)n2Cc2ccccc2)cc1`, with 57%; and `O=C1CC(c2nc(-c3ccccc3)no2)CN1c1ccccc1` (stereo not given), with 25% (active).
Then `COc1ccc(CCNC(=O)CCCCn2c(=O)c3ccccc3n(Cc3cc(C)ccc3C)c2=O)cc1OC`, with 108%; and `COc1cccc(CNC(=O)C2CCCN(S(=O)(=O)c3ccc4c(ccn4C)c3)C2)c1OC` (stereo not given), with 101%.
With `CCOc1ccccc1CNC(=O)c1ccc(Cn2c(SCc3ccccc3)nc3cccnc32)cc1`, the survival was 74%.
Then `COc1ccc(-c2nnc(SCC(=O)Nc3cccc(Cl)c3C)nc2-c2ccc(OC)cc2)cc1`, with 89%; and `Cc1cc(S(=O)(=O)NCC(c2ccco2)S(=O)(=O)c2cccs2)ccc1F` (stereo not given), with 101%; and `Cc1c(C(=O)OCCOc2ccccc2)[nH]c2c1C(=O)CC(c1ccc(C(C)(C)C)cc1)C2` (stereo not given), with 70%.
In the case of `CCOc1ccc(NC(=O)c2ccc(-c3ccccc3)s2)cc1`, the survival is 86%.
